In PubChem BioAssay (Tox21):
Inconclusive results are not listed. Activity calls are given as the source filed them. Unless noted, the call rests on the fitted dose curve.

Assays:
[1] = Nuclear factor erythroid 2-related factor 2/antioxidant responsive element (Nrf2/ARE) small molecule agonists: qHTS cell viability counter screen in human keratinocytes (AID 1919968; active means well fitted curve in the direction sought with a large enough effect in the repeat runs; an effect the other way counts as inactive or inconclusive; further: nearly all actives have a fitted effect of over 55% in size)
Procedure, shortened: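 In human HaCaT keratinocytes stably expressing an ARE-driven luciferase, compound exposure lasted 23 h at 37 C under 5% CO2. Viable cells are quantified with a protease-based fluorogenic reagent (CellTiter-Fluor) read 1 h after addition.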

[2] = Nuclear factor erythroid 2-related factor 2/antioxidant responsive element (Nrf2/ARE) small molecule agonists: luciferase reporter gene qHTS assay in human keratinocytes (AID 1919969); further: nearly all actives have a fitted effect of over 35% in size; further: potency means the concentration at half of the fitted maximal effect
[3] = biological target: Gonadotropin-releasing hormone receptor (Homo sapiens) (UniProt P30968); assay: Human gonadotropin-releasing hormone receptor (GnRHR) small molecule agonists, calcium flux assay in GnRHR-HEK293 cells (AID 1920063); further: nearly all actives have a fitted effect of over 35% in size
Sequence of Gonadotropin-releasing hormone receptor (Homo sapiens) (P30968 whole entry, looked up): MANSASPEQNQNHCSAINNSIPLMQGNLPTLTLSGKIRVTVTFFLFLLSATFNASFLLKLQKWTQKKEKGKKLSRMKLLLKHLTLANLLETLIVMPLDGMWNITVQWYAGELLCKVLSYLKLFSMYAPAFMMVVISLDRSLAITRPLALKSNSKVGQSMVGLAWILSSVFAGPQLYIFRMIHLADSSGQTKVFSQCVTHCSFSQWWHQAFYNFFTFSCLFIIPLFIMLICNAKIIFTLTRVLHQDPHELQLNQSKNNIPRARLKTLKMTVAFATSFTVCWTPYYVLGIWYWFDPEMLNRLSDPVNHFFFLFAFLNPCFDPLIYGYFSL
Procedure, shortened: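 Intracellular calcium rise is the read-out: engineered human GnRHR HEK293 cells, dye-loaded, are exposed to DMSO-dissolved compounds and fluorescence at Ex/Em 480/540 is tracked for 3 min.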

[4] = biological target: KiSS-1 receptor (Homo sapiens) (UniProt Q969F8); assay: Human kisspeptin (KISS1R) small molecule agonists, calcium flux assay in KISS1R-HEK293 cells (AID 1920064; active means well fitted curve in the direction sought with a large enough effect in the repeat runs; an effect the other way counts as inactive or inconclusive)
Sequence of KiSS-1 receptor (Homo sapiens) (Q969F8 whole entry, looked up): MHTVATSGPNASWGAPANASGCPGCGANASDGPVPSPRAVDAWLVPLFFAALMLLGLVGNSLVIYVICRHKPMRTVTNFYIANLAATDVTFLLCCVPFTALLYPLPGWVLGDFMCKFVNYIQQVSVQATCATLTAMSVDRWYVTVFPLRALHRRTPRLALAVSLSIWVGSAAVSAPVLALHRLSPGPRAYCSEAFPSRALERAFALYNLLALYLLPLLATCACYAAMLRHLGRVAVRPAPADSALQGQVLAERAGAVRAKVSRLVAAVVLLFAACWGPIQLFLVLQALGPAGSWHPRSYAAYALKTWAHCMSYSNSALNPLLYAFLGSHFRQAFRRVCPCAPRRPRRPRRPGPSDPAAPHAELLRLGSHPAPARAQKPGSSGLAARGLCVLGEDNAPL
Procedure, shortened: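 Concentration-response testing used 15 concentrations in triplicate on human KISS1R-expressing HEK293 cells. Calcium-dependent fluorescence (Ex/Em 480/540) was followed kinetically for 3 min after compound transfer.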

[5] = G protein-coupled receptor (GPCR) small molecule agonists, calcium flux assay: HEK293 wild type cell line counter screen (AID 1920065)
Procedure, shortened: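 Fluorescence intensity signals activation. After overnight (18 h) culture and a 1 h calcium dye load at 37 C, compounds are added by pin tool and the plate read at 480/540 nm for 3 min in 1 s steps.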

[6] = p53 small molecule agonists, cell-based qHTS assay with human liver microsomes (AID 1963577);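 further: p53 response element beta-lactamase reporter cells with liver microsomes plus NADPH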
Procedure, shortened: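 In this qHTS, p53 response-element beta-lactamase cells receive test compound together with a microsome/NADPH activating system (0.5 mg/mL final each) and are incubated 16 h at 37 C before LiveBLAzer fluorescence detection.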

[7] = p53 small molecule agonists, cell-based qHTS assay with rat liver microsomes: qHTS cell viability counter screen (AID 1963580); further: nearly all actives have a fitted effect of over 45% in size
Procedure, shortened: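 Luminescent ATP readout (CellTiter-Glo, 30 min at room temperature) reports viability of p53RE-bla HCT-116 cells after 16 h at 37 C with test compounds under metabolic activation by rat liver microsomes and NADPH at 0.5 mg/mL final each.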

[8] = p53 small molecule agonists, cell-based qHTS assay (AID 1963582; active means well fitted activation curve with a large enough effect in the signal ratio in the repeat runs, not every such curve was filed as active; the % refers to the signal ratio)
Procedure, shortened: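 After plating, p53RE-bla cells sat 5 h in the incubator; compounds or DMSO vehicle were pinned in; a 16 h incubation at 37 C followed; FRET substrate was added and, 2 h later at RT, fluorescence was measured.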

[9] = biological target: 5-hydroxytryptamine receptor 2A (Homo sapiens) (UniProt P28223); assay: 5-hydroxytryptamine receptor 2A (HTR2A) small molecule antagonists, cell-based qHTS assay (AID 1963586); further: nearly all actives have a fitted effect of over 45% in size
Sequence of 5-hydroxytryptamine receptor 2A (Homo sapiens) (P28223 whole entry, looked up): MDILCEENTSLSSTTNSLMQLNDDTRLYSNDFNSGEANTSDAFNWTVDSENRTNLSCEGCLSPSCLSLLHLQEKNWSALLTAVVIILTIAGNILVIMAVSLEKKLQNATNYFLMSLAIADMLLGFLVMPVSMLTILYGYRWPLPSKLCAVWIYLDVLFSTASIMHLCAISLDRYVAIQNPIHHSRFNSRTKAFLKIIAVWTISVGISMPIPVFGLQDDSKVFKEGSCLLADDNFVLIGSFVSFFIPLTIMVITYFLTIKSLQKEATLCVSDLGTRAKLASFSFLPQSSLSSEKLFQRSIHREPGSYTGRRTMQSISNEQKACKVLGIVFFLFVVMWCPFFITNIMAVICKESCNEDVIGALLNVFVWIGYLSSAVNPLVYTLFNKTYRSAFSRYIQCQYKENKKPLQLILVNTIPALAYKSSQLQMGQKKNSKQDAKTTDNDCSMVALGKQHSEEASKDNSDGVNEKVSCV
Procedure, shortened: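 CHO cells stably expressing human HTR2A were plated for 18 h at 37 C, then loaded with calcium dye for 1 h. Compounds were preincubated 5 min at room temperature before DOI (4 nM solution) was added. Kinetic fluorescence was read for 3 min.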

[10] = biological target: 5-hydroxytryptamine receptor 2A (Homo sapiens) (UniProt P28223); assay: 5-hydroxytryptamine receptor 2A (HTR2A) small molecule agonists, cell-based qHTS assay (AID 1963587); further: nearly all actives have a fitted effect of over 30% in size
Procedure, shortened: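 HTR2A-CHO cells, plated 18 h at 37 C/5% CO2, dye-loaded 1 h at 37 C; compounds in DMSO added by pin tool (agonist mode). Intracellular calcium flux read as kinetic fluorescence on FDSS over 2 min at 1 s intervals.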

[11] = biological target: Muscarinic acetylcholine receptor M1 (Homo sapiens) (UniProt P11229); assay: Cholinergic receptor muscarinic 1 (CHRM1) small molecule antagonists, cell-based qHTS assay (AID 1963588); further: nearly all actives have a fitted effect of over 40% in size
Sequence of Muscarinic acetylcholine receptor M1 (Homo sapiens) (P11229 whole entry, looked up): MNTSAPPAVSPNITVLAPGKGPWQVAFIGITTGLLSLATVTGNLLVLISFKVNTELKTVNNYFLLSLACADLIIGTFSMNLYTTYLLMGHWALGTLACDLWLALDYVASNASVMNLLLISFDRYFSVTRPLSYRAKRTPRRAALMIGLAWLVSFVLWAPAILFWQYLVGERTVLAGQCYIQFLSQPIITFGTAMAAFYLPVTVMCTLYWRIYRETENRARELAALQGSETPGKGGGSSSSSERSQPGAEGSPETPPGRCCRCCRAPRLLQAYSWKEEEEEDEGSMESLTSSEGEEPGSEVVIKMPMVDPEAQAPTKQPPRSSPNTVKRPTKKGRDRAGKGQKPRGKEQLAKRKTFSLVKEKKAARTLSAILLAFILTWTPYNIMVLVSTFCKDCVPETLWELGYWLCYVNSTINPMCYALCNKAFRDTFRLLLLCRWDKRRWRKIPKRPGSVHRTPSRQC
Procedure, shortened: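 Compounds were tested at 15 concentrations in three independent runs. Dye-loaded CHRM1-CHO cells were exposed 5 min at room temperature before stimulation by acetylcholine added at 50nM. Intracellular calcium was read kinetically on FDSS for 3 min.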

[12] = cAMP Responsive Elements (CRE) small molecule agonists, cell-based qHTS assay (AID 1963590)
Procedure, shortened: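 Compound exposure lasted 3 h at 37 C/5% CO2 in CRE-bla HEK 293T cells grown in assay medium with 10% dialyzed FBS and 25 mM HEPES. Reporter signal came from LiveBLAzer B/G FRET substrate, 2 h, room temperature.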

[13] = cAMP Responsive Elements (CRE) small molecule antagonists, cell-based qHTS assay (AID 1963591; active means well fitted inhibition curve with a large enough effect in the signal ratio in the repeat runs, not every such curve was filed as active; the % refers to the signal ratio)
Procedure, shortened: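 Stimulation used NKH477 at a final 0.25 uM for 3 h in compound-treated CRE-bla HEK293T cells, seeded 18 h beforehand. Reporter activity was measured with LiveBLAzer B/G FRET substrate after 2 h at room temperature.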

[14] = biological target: Beta-2 adrenergic receptor (Homo sapiens) (UniProt P07550); assay: Adrenergic beta2 receptor (ADRB2) small molecule antagonists, cell-based qHTS assay (AID 1963592); further: series mostly up to about 92 µM; nearly all actives have a fitted effect of over 50% in size
Sequence of Beta-2 adrenergic receptor (Homo sapiens) (P07550 whole entry, looked up): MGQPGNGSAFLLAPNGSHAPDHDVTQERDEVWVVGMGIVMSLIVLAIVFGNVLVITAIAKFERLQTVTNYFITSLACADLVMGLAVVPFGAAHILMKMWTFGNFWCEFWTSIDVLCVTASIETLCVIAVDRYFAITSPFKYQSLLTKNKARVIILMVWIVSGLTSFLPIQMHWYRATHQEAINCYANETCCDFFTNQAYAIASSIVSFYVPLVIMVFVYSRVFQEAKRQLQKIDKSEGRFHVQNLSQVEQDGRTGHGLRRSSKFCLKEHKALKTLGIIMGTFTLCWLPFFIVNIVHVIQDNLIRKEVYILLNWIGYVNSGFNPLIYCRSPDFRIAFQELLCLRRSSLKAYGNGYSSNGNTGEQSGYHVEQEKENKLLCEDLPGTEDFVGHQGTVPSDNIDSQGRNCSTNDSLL
Procedure, shortened: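 Assay format: CHO-ADRB2 cells, 18-20hr seeding at 37C/5% CO2, then compound plus 1nM isoproterenol agonist mix for 0.5hr RT. Homogeneous time-resolved fluorescence cAMP detection after 1hr, expressed as 665/615 nm ratio.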

[15] = biological target: D(2) dopamine receptor (Homo sapiens) (UniProt P14416); assay: Dopamine D2 receptor (DRD2) small molecule agonists, cell-based qHTS assay (AID 1963594); further: nearly all actives have a fitted effect of over 35% in size
Sequence of D(2) dopamine receptor (Homo sapiens) (P14416 whole entry, looked up): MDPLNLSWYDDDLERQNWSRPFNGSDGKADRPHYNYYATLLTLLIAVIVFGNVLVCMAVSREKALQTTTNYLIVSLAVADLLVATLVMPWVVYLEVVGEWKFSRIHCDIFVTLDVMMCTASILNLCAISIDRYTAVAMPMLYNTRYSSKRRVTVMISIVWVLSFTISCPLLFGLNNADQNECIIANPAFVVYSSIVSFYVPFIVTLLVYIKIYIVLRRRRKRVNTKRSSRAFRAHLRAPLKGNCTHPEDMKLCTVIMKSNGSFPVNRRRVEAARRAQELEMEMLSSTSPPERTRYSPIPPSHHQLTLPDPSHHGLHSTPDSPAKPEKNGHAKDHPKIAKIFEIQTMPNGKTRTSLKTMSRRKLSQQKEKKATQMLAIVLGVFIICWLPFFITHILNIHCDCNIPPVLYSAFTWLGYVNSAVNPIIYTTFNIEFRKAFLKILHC
Procedure, shortened: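 HEK293 cells stably expressing DRD2 were cultured 24 h at 37 C, then given Ro20-1724 (0.1 mM final) and compounds for 10 min at room temperature. NKH477 (200nM) was then added for 30 min. cAMP was read by HTRF.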

[16] = biological target: D(2) dopamine receptor (Homo sapiens) (UniProt P14416); assay: Dopamine D2 receptor (DRD2) small molecule antagonists, cell-based qHTS assay (AID 1963595; active means well fitted inhibition curve with a large enough effect in the signal ratio in the repeat runs, with a control signal flat; the % refers to the signal ratio)
Procedure, shortened: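 Stable D2 receptor HEK293 line, 24 h after seeding. Compound preincubated 10 min, then quinpirole (12 nM) with forskolin analogue NKH477 (200 nM), 30 min, room temperature. Detection by time-resolved FRET of cAMP.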

[17] = p53 small molecule agonists, cell-based qHTS assay with human liver microsomes: qHTS cell viability counter screen (AID 1963579); further: nearly all actives have a fitted effect of over 45% in size
Procedure, shortened: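 Metabolically activated exposure: compounds, human liver microsomes and NADPH (0.5 mg/mL final apiece) were added to p53RE-bla cells seeded 5 h earlier, left 16 h at 37 C, and then assessed for viability by CellTiter-Glo luminescence.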

[18] = biological target: Muscarinic acetylcholine receptor M1 (Homo sapiens) (UniProt P11229); assay: Cholinergic receptor muscarinic 1 (CHRM1) small molecule agonists, cell-based qHTS assay (AID 1963589); further: nearly all actives have a fitted effect of over 35% in size
Procedure, shortened: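 Fluorescent calcium dye reports M1 activation in stably transfected CHO cells. Compounds, 15 concentrations, added after 1 h dye loading at 37 C; kinetic reading at 1 sec intervals.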

[19] = p53 small molecule agonists, cell-based qHTS assay: qHTS cell viability counter screen (AID 1963581); further: nearly all actives have a fitted effect of over 45% in size
Procedure, shortened: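 Luminescence from CellTiter-Glo, reflecting ATP content, serves as the cytotoxicity measure; it is taken after the 2 h reporter substrate step in HCT-116 p53RE-bla cells dosed for 16 h at 37 C.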
On the % scale 0 is the no-effect control and ±100 the full control effect.

O=C(Nc1ccc(Cl)c(Cl)c1)C1CC1
inactive: Potency [1] | Potency [2] | Potency [3] | outcome [4] | outcome [5] | Potency [6] | Potency [7] | Potency [8] | Potency [9] | Potency [10] | Potency [11] | Potency [12] | Potency [13] | Potency [14] | Potency [15] | Potency [16]

Nc1ccc(C(=O)Oc2ccccc2)c(O)c1
inactive: Potency [1] | Potency [2] | Potency [3] | outcome [4] | outcome [5] | Potency [6] | Potency [17] | Potency [7] | Potency [8] | Potency [9] | Potency [10] | Potency [18] | Potency [12] | Potency [13] | Potency [15] | Potency [16]

CCN(CCC#N)c1ccc(N=Nc2ccc([N+](=O)[O-])cc2)cc1
inactive: Potency [1] | Potency [2] | Potency [3] | outcome [4] | outcome [5] | Potency [6] | Potency [17] | Potency [7] | Potency [9] | Potency [10] | Potency [11] | Potency [18] | Potency [12] | Potency [13] | Potency [14] | Potency [15] | Potency [16]

O=C(OOC(=O)c1ccccc1)c1ccccc1
inactive: Potency [1] | Potency [2] | Potency [3] | outcome [4] | outcome [5] | Potency [6] | Potency [17] | Potency [8] | Potency [9] | Potency [11] | Potency [18] | Potency [12] | Potency [13] | Potency [14] | Potency [15] | Potency [16]

CCCCCCCCCCCCCC=O
inactive: activity change, negative = cytotoxicity [1] -1.13% [at 8.39 µM] | activity, positive = activation [2] 0.0623% [at 8.39 µM] | activity change [3] -0.408% [at 5.22 µM, hits give high values] | activation [4] 0.0205% [at 6.97 µM] | activation [5] 0.0655% [at 5.23 µM] | activation [6] 0.781% [at 5.99 µM] | activity change, negative = cytotoxicity [17] -3.87% [at 5.99 µM] | activity change, negative = cytotoxicity [19] -2.03% [at 5.99 µM] | activation [8] 5.85% [at 5.99 µM] | activity, negative = inhibition [9] 4.12% [at 5.62 µM] | activation [10] -1.86% [at 7.02 µM] | activity, negative = inhibition [11] 4.29% [at 5.58 µM] | activation [18] 0.649% [at 6.97 µM] | activation [12] -0.0207% [at 8.39 µM] | activity change, negative = inhibition [13] 0.604% [at 8.39 µM] | activity change, negative = inhibition [14] 0.833% [at 8.39 µM] | activation [15] 1.32% [at 8.39 µM]

CCCCCCCCCC=O
inactive: Potency [1] | Potency [2] | Potency [3] | outcome [4] | outcome [5] | Potency [6] | Potency [17] | Potency [7] | Potency [19] | Potency [9] | Potency [10] | Potency [11] | Potency [18] | Potency [15] | Potency [16]

Oc1cc(O)c(Cl)cc1Cl
inactive: Potency [1] | Potency [3] | outcome [4] | outcome [5] | Potency [6] | Potency [7] | Potency [19] | Potency [8] | Potency [9] | Potency [10] | Potency [11] | Potency [18] | Potency [12] | Potency [13] | Potency [14] | Potency [15] | Potency [16]
active: Potency [2] 55.8 µM
